# HIF-2a block: inhibitors of HIF-2a; inhibition, % at 18.8 µM; actives 0.72% (n = 360,000); 786-0 RCC cells HIF-2a reporter, luciferase luminescence, overnight;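 active means inhibition of the luminescence signal of 40% or more relative to plate controls, in a single-dose primary screen at 18.75 µM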
# KKLEB cytotox: counter-screen for CF NF-kB inhibitors: cytotoxicity. KKLEB CF airway cells viability, ATPlite luminescence, overnight; active compounds read low; cells stimulated with P. aeruginosa culture filtrate. activity change (cytotoxicity), % at 5 µM. actives 0.36% (n = 360,000). AID 602141;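 active means corrected activity change at or below -50% at 5 µM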
# CF NFkB block: blocks PAF-induced NF-kB reporter in cystic fibrosis cells; inhibition, % at 5 µM; actives 0.86% (n = 360,000); KKLEB NF-kB-GFP reporter, GFP fluorescence overnight;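 active means at least 50% inhibition at 5 µM, scaled per plate between neutral and stimulator controls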;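 further: PAF is a Pseudomonas aeruginosa culture filtrate used as stimulus; plate controls were PAF-stimulated DMSO wells for no effect and unstimulated DMSO wells for full effect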
# Shn3 inh set2: inhibitors of Schnurri-3 3'UTR reporter in osteoblasts | actives 0.52% (n = 360,000) | Clone20 osteoblast Shn3 3'UTR firefly luciferase, 24 h | inhibition, % at 12.5 µM | AID 588674;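 active means mean inhibition of at least 75% with every replicate also reaching 75%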;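 further: 0% = median of neutral control wells and 100% = pilot-screen positive control compound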
# Peg3 prom inh: reduces Peg3 promoter-driven luciferase expression in HeLa; HeLa PEG-Prom luciferase reporter, luminescence, overnight; AID 588405; inhibition, % at 20 µM; actives 1.7% (n = 360,000);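 active means inhibition of at least 50% at 20 µM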
# An asterisk follows results filed as active; nt = no result given. In the library only some 2.6% were active in any assay of this set; here they are far more common.
SMILES,HIF-2a block,KKLEB cytotox,CF NFkB block,Shn3 inh set2,Peg3 prom inh
O=C(NC1CCN(C(=S)Nc2ccccc2Cl)CC1)C1CCCCC1,-3,2,0,16,4
O=C(Nc1cc(-c2ccccc2)nn1-c1c(Cl)cccc1Cl)c1ccc(F)cc1,12,-15,9,0,25
COc1ccccc1CNC(=O)Nc1nc(C(N)CCc2ccccc2)cs1 (stereo not drawn),7,6,-3,19,97*
CCCC(=O)C1=C(O)C(C(=O)OC)C(C)(C)CC1=Nc1ccncc1 (stereo not drawn),0,1,-6,2,1
O=C(c1ccc(Cl)cc1Cl)N1CCOCC1,8,5,11,-3,5
O=C(c1cc2cc(Cl)cc(Cl)c2oc1=O)N1CCOCC1,9,0,-8,-7,55*
CCC(C)n1c(SCC(=O)NC2CCCC2)nc2ccccc2c1=O (stereo not drawn),18,-25,16,-3,16
O=C(/C=C/c1cccc([N+](=O)[O-])c1)Nc1ccc(NC(=O)c2cccs2)cc1,13,2,-12,4,23
CCOCCCN1C(=O)C(O)=C(C(C)=O)C1c1cccs1 (stereo not drawn),14,4,0,3,-9
Cc1ccc2nc(/C(C#N)=C/c3ccc(-c4cccc([N+](=O)[O-])c4)o3)[nH]c2c1,14,-8,-35,19,115*
CC(=O)Nc1ccc(N/C(N)=N/c2nc(C)cc(C)n2)cc1,24,13,-15,-3,38
Cc1c(C(=O)Nc2ccc(F)cc2)oc2ccc(S(=O)(=O)N3CCC4(CC3)OCCO4)cc12,12,10,-39,41,55*
O=C1CCC(=O)N1CN(C(=O)c1ccco1)c1ccc(Cl)c(Cl)c1,23,-1,-1,16,5
CCn1c(=N)n(CC(=O)c2ccc(Cl)c(Cl)c2)c2ccccc21,-136,14,8,-100,99*
O=C(CCCN1C(=O)/C(=C/c2ccccc2Cl)SC1=S)N1CCCC1,59*,-11,5,-35,35
COC(=O)CSc1ccccc1C(=O)OC,0,7,-2,-22,-1
COC(=O)Cn1c(=O)c(C(=O)CCl)c(N)n(Cc2ccccc2)c1=O,30,5,28,nt,81*
Cn1c(=O)cc(SCC(=O)Nc2cccnc2)c2ccccc21,-45,-4,-6,-14,-25
COc1ccc2c(c1)C(=O)O[C@@H](c1ccccc1)C[C@@H](O)C(=O)CC2,1,nt,nt,nt,nt
CC(=O)Nc1ccc(-c2ccnc3c2CC(C(=O)Nc2cccc(Oc4ccccc4)c2)O3)cc1 (stereo not drawn),0,-13,9,45,16
COc1ccc(C(=O)NC(=S)NNC(=O)c2ccc3ccccc3n2)cc1,8,-3,-22,90*,46
COc1ccccc1CNc1nc(NCc2ccc3occc3c2)c2sccc2n1,9,-18,13,71,90*
c1ccc(C2(CN3CCNC[C@H]3Cc3cccc4ccccc34)CC2)cc1,10,-2,1,6,79*
COc1ccc(S(=O)(=O)N2CCCCC2)cc1NC(=O)CN(C)C1CCCCC1,19,-4,-9,12,23
Cc1sc(NC(=S)NC(=O)CCc2ccccc2)c(C(N)=O)c1C,-7,-28,50*,-1,-2
SMILES,HIF-2a block,KKLEB cytotox,CF NFkB block,Shn3 inh set2,Peg3 prom inh
O=C(CN1CCN(S(=O)(=O)N2CCOCC2)CC1)Nc1cc(Cl)cc(Cl)c1,14,-26,-11,16,1
O=C1NC2CCCCC2C(=O)N1OS(=O)(=O)c1ccccc1 (stereo not drawn),12,-18,12,29,51*
CCn1cc(CN(C)S(=O)(=O)c2ccc3ccccc3c2)c(C)n1,6,-10,-3,90*,10
CCN1C(=O)CC2CCCC1C2 (stereo not drawn),12,0,4,95*,11
CC(C)C(=O)NC(c1ccc(Cl)cc1Cl)c1ccc2cccnc2c1O (stereo not drawn),-116,3,-60,87*,28
O=C(CCN1C(=O)/C(=C/c2ccccc2Cl)SC1=S)N1CCCC1,-11,-4,53*,47,73*
O=C(NC(c1ccc(-c2ccccc2)cc1)c1cnccn1)C1CCN(CCCOc2ccccc2)CC1 (stereo not drawn),-10,-20,28,-4,103*
CC(=O)C1(C)CCC2C3C=C(C)C4=CC(=O)CCC4(C)C3CCC21C (stereo not drawn),8,16,-1,87*,3
O=C(/C=C1\C(=O)Nc2ccccc21)/C=C1\C(=O)Nc2ccccc21,39,-4,8,81,26
